# This is a sample that favours compounds with a hit; in the whole collection about 0.74% have one here.
# BLM helicase inh: Bloom syndrome helicase (human) inhibition. P54132. Potency, µM (doses to about 56.1 µM), for the others: top-dose activity change, negative = inhibition, actives largely listed as inhibitors. actives 0.2% (n = 350,000). AID 2528. recombinant BLM DNA unwinding, fluorescence dequenching;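 further: plate controls were vehicle for no effect and no enzyme for full effect; nearly all actives have a fitted effect of over 35% in size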
# RECQ1 inh: RECQ1 (human) helicase inhibition | AID 2549 | Potency, µM (titrated, usually from 57.3 µM), for inactives: at the highest dose activity, negative = inhibition, hits mostly inhibitors | actives 0.54% (n = 240,000) | P46063 | RECQ1 DNA unwinding, red fluorescence kinetic read;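 further: plate controls were vehicle for no effect and no enzyme for full effect; nearly all actives have a fitted effect of over 30% in size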
#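 50 nM RECQ1T1 preincubated 15 min with compound in Tris pH 8.0 buffer with MgCl2, DTT, Tween-20 and 2.5 ug/ml poly(dI-dC); started with 200 nM TAMRA/BHQ-2 forked duplex and 2 mM ATP. Unwinding read as fluorescence (525/598 nm), two reads 2 h apart.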
# APE1 inh-1: inhibitors of human APE1 endonuclease. recombinant APE1, TAMRA/BHQ-2 abasic DNA cleavage fluorescence. actives 0.35% (n = 350,000). Potency, µM (top dose mostly 65.8 µM), without a hit: at the highest dose activity change, negative = inhibition, hits mostly inhibitors. P27695. AID 2517;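 further: plate controls were vehicle for no effect and reference inhibitor for full effect; nearly all actives have a fitted effect of over 55% in size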
# Target sequence (P27695 whole entry, looked up): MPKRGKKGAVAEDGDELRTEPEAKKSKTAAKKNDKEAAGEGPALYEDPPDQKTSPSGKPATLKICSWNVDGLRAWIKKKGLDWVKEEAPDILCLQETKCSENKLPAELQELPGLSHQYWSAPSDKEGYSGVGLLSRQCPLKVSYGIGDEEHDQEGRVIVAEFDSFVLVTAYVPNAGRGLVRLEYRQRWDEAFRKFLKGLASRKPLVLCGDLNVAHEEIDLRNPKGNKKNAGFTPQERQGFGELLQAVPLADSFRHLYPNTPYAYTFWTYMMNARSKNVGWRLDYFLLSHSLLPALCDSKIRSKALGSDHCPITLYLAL
#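 Measures dequenching upon AP-site incision of a 5'-TAMRA/3'-BHQ-2 THF-containing duplex, 50 nM; human APE1 0.75 nM after 15 min room-temperature exposure to compound; kinetic three-point read at one-minute spacing.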
# Tb PGK inh: inhibitors of T. brucei phosphoglycerate kinase | P07378 | PGK/GAPDH coupled, Kinase-Glo luminescence, 60 min | Potency, µM (titrated, usually from 57.5 µM), for inactives: at the top dose activity change, negative = inhibition, most hits filed as inhibitors | actives 0.043% (n = 380,000) | AID 602233; further: nearly all actives have a fitted effect of over 60% in size
#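 Recombinant glycosomal PGK reaction used 1,3-bisphosphoglycerate generated in-well by GAPDH (100nM final) in 100mM TEA pH 7.6, 5mM MgCl2, 0.01% Tween-20. After 60 minutes at room temperature, ATP was read by Kinase-Glo Plus luminescence end-point.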
# FEN1 inhibitor: blocks human flap endonuclease 1; Recombinant FEN1 flap cleavage, fluorescence, 15 min; Potency, µM (series often up to 114 µM), for the others: top-dose activity change, negative = inhibition, actives largely listed as inhibitors; actives 0.35% (n = 390,000); further: nearly all actives have a fitted effect of over 65% in size
#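 Recombinant FEN1 (10 nM) was preincubated with pin-transferred compounds for 15 min at room temperature, then flap DNA substrate (50 nM final) was added. Plates were read at 0 and 15 min, and normalized concentration–response data were fitted to a four-parameter Hill equation.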
# APE1 dye cs: displaces fluorescent dye from DNA, flagging APE1 artifacts; shares compounds with APE1 inh-1; DNA fluorescent dye displacement counterscreen, fluorescence; AID 2564; Potency, µM (highest dose often 28.5 µM), for inactives: top-dose activity change, negative = inhibition, actives largely listed as inhibitors; actives 7% (n = 480);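 further: loss of thiazole orange fluorescence as the dye is displaced from duplex DNA; 0% = ThO with dsDNA and no compound and -100% = ThO without dsDNA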
# Endo IV inh: counter-screen for APE1 inhibitors: inhibitors of E. coli endonuclease IV | shares compounds with APE1 inh-1 | E. coli Endo IV, fluorogenic AP-site DNA cleavage | Potency, µM (highest dose often 27.1 µM), without a hit: top-dose activity change, negative = inhibition, actives largely listed as inhibitors | actives 4% (n = 560) | AID 2565;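 further: plate controls were uninhibited enzyme wells for no effect and no enzyme buffer wells for full effect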
# APE1 inh-2: APE1 (human) endonuclease inhibition, confirmation; purified APE1, fluorogenic abasic-site DNA cleavage; Potency, µM (series often up to 57.1 µM), inactives show at the highest dose activity change, negative = inhibition, actives largely listed as inhibitors; actives 44% (n = 750); shares compounds with APE1 inh-1; further: nearly all actives have a fitted effect of over 30% in size
# APE1 FP: APE1 (human) DNA binding inhibition, fluorescence polarization | AID 2573 | Potency, µM (top dose mostly 28.5 µM), without a hit: top-dose activity, negative = inhibition, hits mostly inhibitors | shares compounds with APE1 inh-1 | APE1 binding to TAMRA-labelled double-stranded DNA, fluorescence polarization displacement | actives 7% (n = 480)
# The depositor's hits bear a star; i = inactive; u = inconclusive; x = no result shown; [ ] = dose if it differs, or a comment. The call rests on the fitted dose curve; in most records, active means well fitted curve in the direction sought with a large enough effect; inconclusive means small, poorly fitted or top-dose-only effect, or another doubt; inactive means no such curve, though single readings can be large; an effect the other way counts as inactive or inconclusive. Unless noted, on the % scale 0 is the no-effect control and ±100 the full control effect; potency means the concentration at half of the fitted maximal effect.
SMILES,BLM helicase inh,RECQ1 inh,APE1 inh-1,Tb PGK inh,FEN1 inhibitor,APE1 dye cs,Endo IV inh,APE1 inh-2,APE1 FP
C#CCOCCOCCOCCNc1nc(N2CCOCC2)nc(N2CCN(C(=O)[C@H](Cc3cc4ccccc4[nH]3)n3cc([C@@H](N)CC(C)C)nn3)CC2)n1,-10%,-14%,-5%,-7%,-5%,x,x,x,x
CC1OC(OCC2OC(Oc3c(-c4ccc(O)cc4)oc4cc(O)cc(O)c4c3=O)C(O)C(O)C2O)C(O)C(O)C1O (stereo not given),-19%,u,3.5µM*,u,u,u,0%,3.2µM*,-1%
CN(C)c1nc(Cl)nc2c1nc(Cl)n2C1CCCCO1 (stereo not given),x,x,x,-8%,3%,x,x,x,x
Cc1nc(SCC(=O)O)c(C#N)c2c1CCCC2,-2%,-27%,u,-16%,-6%,x,x,u,x
O=C(CSc1nnc(COc2ccccc2Cl)o1)NC(=O)NCc1ccco1,-30%,-17%,11µM*,-11%,-11%,u,-4%,14µM*,0%
O=C(O)C1Cc2ccccc2CN1C(=O)COc1ccc(Br)cc1 (stereo not given),-6%,-3%,-12%,-13%,0%,x,x,-15%,x
CC(=O)c1ccc(NC(=O)CSc2ccsc2[N+](=O)[O-])cc1,-22%,u,u,-5%,-4%,u,0%,3.5µM*,0%
N#Cc1nc(Nc2ccccc2)nc(NC2CCCCC2)n1,-15%,-9%,35µM*,x,x,-6%[57.1 µM],17%[57.1 µM],-2%,u
O=c1c(O)c(-c2ccc(O)cc2O)oc2cc(O)cc(O)c12,-10%,7.1µM*,14µM*,x,28µM*,x,5%[57.1 µM],-24%,x
Cc1cccc(C)c1NC(=O)COC(=O)c1ccccc1[N+](=O)[O-],-3%,i,-8%,0%,-11%,x,x,x,x
CC1=NN(c2ccc(C(=O)O)cc2)C(=O)/C1=C/c1ccc(-c2ccccc2F)o1,1%,x,-2%,x,x,x,x,x,x
CCOc1ccc(NC(=O)CSc2nnc(COc3c(C)cccc3C)o2)cc1,-3%,-5%,-1%,i,0%,x,x,x,x
CN(Cc1ccccc1)C(=O)CN1C(=O)NC(C)(c2ccc(C(C)(C)C)cc2)C1=O (stereo not given),-9%,x,3%[12.4 µM],-6%,-5%,x,x,x,x
O=C(OCC(=O)c1ccc(S(=O)(=O)N2CCCC2)cc1)C1=COCCO1,-4%,-5%,-1%,-8%,8%,x,x,x,x
O=C(CN1C(=O)N/C(=C\c2ccccc2OCc2ccc(C(=O)O)cc2)C1=O)Nc1ccc(F)cc1,-15%,x,-36%,-11%,-28%,x,x,x,x
CC1(C)OC(=O)C(=Cc2ccc(-c3ccc(Cl)c(C(=O)O)c3)o2)C(=O)O1,44%,-3%,22µM*,-16%,u,0%,2%,u,-4%
CCc1oc(C(=O)O)cc1CN(CC)CC,-3%,1%,6%,-1%,-7%,x,x,x,x
COC(=O)C1CCN(CC(=O)Nc2ccccc2Sc2ccccc2)CC1,-14%,i,u,i,-20%,x,x,x,x
O=C(NCCO)Nc1ccc2nc(-c3ccco3)c(-c3ccco3)nc2c1,u,i,-3%,x,x,x,x,x,x
Cc1ccccc1N=C1NC(=O)/C(=C/c2cccn2-c2cccc(C(=O)O)c2)S1,-5%,-19%,18µM*,u,-15%,-4%,14%,11µM*,u
CCCCC#Cc1ccccc1CC(=O)Nc1ccccc1,-3%,-4%,3%,-4%,-15%,x,x,u,x

# Screening results as filed in PubChem BioAssay.
